Out of some 4,800 compounds screened, about 420 (8.8%) showed an effect of 50% or more. What follows is part of a selection rich in strong results, with near analogues and random picks from the rest.
The compounds below were run on Plasmodium falciparum (assay: Confirmatory screen in NF54 nanoGlo assay, in single point, at 2uM, 72h). Details: timepoint 72 hour.
Format: functional, Erythrocyte

SMILES	% Inhibition [%]
CN(C)/C=C/c1cc(C#N)c(C#N)cc1Br	-4
CC[C@](C)(NCCc1c[nH]c2ccccc12)c1nnnn1CCOC	-2
O=C(NCCc1nnc[nH]1)C1(Cc2ccccc2)CC2CCC1C2 (stereo not drawn)	-9
Cc1c(Cl)cccc1NC(=O)[C@H]1CC(=O)N(c2ccc(OCc3ccccc3)cc2)C1	-3
O=C(NC[C@H](O)c1ccc(Cl)s1)c1ccsc1	1
CCn1nccc1CNc1cc(Cl)cc2c1OCC2	-8
O=C(Nc1ccccc1Cl)N1CCC(N2CCc3sccc3C2)CC1	37
O=C(Cc1c[nH]c2ccccc12)N[C@H]1CCS(=O)(=O)C1	-4
CNCCCNC(=O)c1ccc(Br)cc1C	5
CC(C)(CC(=O)O)CC(=O)Nc1ccc(Cc2nnc3ccccn23)cc1	-4
COc1cc([C@H](CC(=O)NC2CCN(Cc3ccccc3)CC2)N2Cc3ccccc3C2=O)cc(OC)c1OC	33
CC(C)C(=O)Nc1ccc(-c2cc(-c3ccc(NC(=O)C(C)C)cc3)nc(-c3ccncc3)n2)cc1	56
Cc1ccc(S(=O)(=O)N2CCC(c3csc(N)n3)CC2)cc1	-9
CN1CCC2C(CCN2C(=O)Nc2ccc(Cl)c(C(F)(F)F)c2)C1 (stereo not drawn)	2
O=C(C[C@H]1CCN(C(=O)Nc2ccccc2)C1)NC1CC1	-6
COc1ccc(OC)c(NC(=O)Cn2cnc3nc(N4CCOCC4)ncc3c2=O)c1	8
Cc1nc2c(sc(=S)n2-c2ccc(Cl)c(Cl)c2)c(=O)[nH]1	-2
COC(=O)c1cccc(C#Cc2cccc(NC(=O)c3cnc(C)cn3)c2)c1	-19
Cc1ncsc1C(=O)N1CCC2(CCCCC2)C1	-14
O=C(NC1CC1)c1cn(CC2(O)CCN(Cc3ccccc3)CC2)nn1	0
COc1cccc(CNCc2ccccc2)c1OCc1ccccc1Cl	-1
CC(NCCn1cccn1)C(=O)N1c2ccccc2CC1C (stereo not drawn)	-10
COCCN(Cc1nc(C(=O)NC(C)C)cs1)C(=O)Nc1ccc(C(C)C)cc1	4
CCc1nc2cc(N3CCC(C(=O)Nc4ccc5c(c4)OCO5)CC3)cnc2nc1CC	61
Cc1ccc(-c2nc(CNC(=O)C[C@H]3CNCCO3)[nH]c2-c2ccccn2)cc1	22
Cc1ccc(S(=O)(=O)Nc2c(S(=O)(=O)c3ccc(C)cc3)c3nc4ccccc4nc3n2C[C@H]2CCCO2)cc1	52
CCc1nnc(NC(=O)C2CC2c2ccccc2)s1 (stereo not drawn)	-3
CCOC(=O)N1CCC(NC(=O)c2cn[nH]c2-c2ccc(OCC)c(Cl)c2)CC1	2
